# In all, about 5,500 compounds went through this assay and about 2,000 (36%) were called active. Roughly 18% stayed inconclusive and do not appear here. The list shows a part of the results. A number with no mark means an inactive call. Cut-off read from the data, not from the text of the source: active = normalized growth mostly below about 0.91 (no sharp cut-off); inconclusive = no clear call, values can overlap the other calls; inactive = mostly above about 0.92.
# Test: chemical genetic growth profiling, strain panel (AID 1159580);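 note: tested at 20 µM; growth read once vehicle control cultures reached saturation at 30 °C; 1 = growth at the plate median or of vehicle wells; lower values mean less growth of the strain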
# Conditions: S. cerevisiae deletion strains, growth OD
smiles,measurement,setting,value
C=CCCCCCCCCCCCC(O)CC(O)CO (centres undefined) (tested in a mixture with another compound),normalized growth,"locus YBR021W, strain FUR4, hits give low values",0.426 (active)
same,normalized growth,"locus YBR229C, strain ROT2, hits give low values",0.531 (active)
same,normalized growth,"locus YCL029C, strain bik1, hits give low values",0.253 (active)
same,normalized growth,"locus YDL035C, strain GPR1, hits give low values",0.359 (active)
same,normalized growth,"locus YDL074C, strain BRE1, hits give low values",0.208 (active)
same,normalized growth,"locus YDL101C, strain DUN1, hits give low values",0.242 (active)
same,normalized growth,"locus YDL185W, strain tfp1, hits give low values",0.611 (active)
same,normalized growth,"locus YDL192W, strain arf1, hits give low values",0.231 (active)
same,normalized growth,"locus YDR101C, strain arx1, hits give low values",0.471 (active)
same,normalized growth,"locus YDR150W, strain NUM1, hits give low values",0.637 (active)
same,normalized growth,"locus YDR162C, strain NBP2, hits give low values",0.281 (active)
same,normalized growth,"locus YDR318W, strain mcm21, hits give low values",0.224 (active)
same,normalized growth,"locus YDR388W, hits give low values",0.496 (active)
same,normalized growth,"locus YDR502C, strain sam2, hits give low values",0.347 (active)
same,normalized growth,"locus YEL061C, strain CIN8, hits give low values",0.177 (active)
same,normalized growth,"locus YER110C, hits give low values",0.27 (active)
same,normalized growth,"locus YER155C, strain BEM2, hits give low values",0.0936 (active)
same,normalized growth,"locus YER167W, strain BCK2, hits give low values",0.276 (active)
same,normalized growth,"locus YGL078C, strain dbp3, hits give low values",0.465 (active)
same,normalized growth,"locus YGL086W, strain mad1, hits give low values",0.145 (active)
same,normalized growth,"locus YGL248W, strain PDE1, hits give low values",0.165 (active)
same,normalized growth,"locus YGR135W, strain pre9, hits give low values",0.335 (active)
same,normalized growth,"locus YGR252W, strain gcn5, hits give low values",0.407 (active)
same,normalized growth,"locus YHR030C, strain SLT2, hits give low values",0.21 (active)
same,normalized growth,"locus YHR079C, strain IRE1 (second series), hits give low values",0.253 (active)
same,normalized growth,"locus YHR094C, strain hxt1, hits give low values",0.198 (active)
same,normalized growth,"locus YHR129C, strain ARP1, hits give low values",0.248 (active)
same,normalized growth,"locus YHR200W, strain rpn10, hits give low values",0.328 (active)
same,normalized growth,"locus YIL066C, strain RNR3, hits give low values",0.217 (active)
same,normalized growth,"locus YIL073C, strain SPO22, hits give low values",0.544 (active)
same,normalized growth,"locus YIL125W, strain kgd1, hits give low values",0.288 (active)
same,normalized growth,"locus YIR030C, strain dcg1, hits give low values",0.341 (active)
same,normalized growth,"locus YJL095W, strain BCK1, hits give low values",0.139 (active)
same,normalized growth,"locus YJL134W, strain LCB3, hits give low values",0.273 (active)
same,normalized growth,"locus YJL168C, strain set2, hits give low values",0.521 (active)
same,normalized growth,"locus YJL187C, strain SWE1 (second series), hits give low values",0.386 (active)
same,normalized growth,"locus YKL009W, strain mrt4, hits give low values",0.274 (active)
same,normalized growth,"locus YKL068W, hits give low values",1
same,normalized growth,"locus YKL085W, strain MDH1 (second series), hits give low values",0.343 (active)
same,normalized growth,"locus YKL085W, strain MDH1, hits give low values",0.343 (active)
same,normalized growth,"locus YKR001C, strain vps1, hits give low values",0.123 (active)
same,normalized growth,"locus YLR039C, strain RIC1, hits give low values",0.46 (active)
same,normalized growth,"locus YLR058C, strain SHM2, hits give low values",0.301 (active)
same,normalized growth,"locus YLR102C, strain apc9, hits give low values",0.225 (active)
same,normalized growth,"locus YLR262C, strain YPT6, hits give low values",0.355 (active)
same,normalized growth,"locus YLR268W, strain sec22, hits give low values",0.308 (active)
same,normalized growth,"locus YLR330W, strain CHS5, hits give low values",0.097 (active)
same,normalized growth,"locus YLR371W, strain rom2, hits give low values",0.204 (active)
same,normalized growth,"locus YLR418C, strain cdc73, hits give low values",0.186 (active)
same,normalized growth,"locus YML016C, strain PPZ1, hits give low values",0.218 (active)
same,normalized growth,"locus YML032C, strain rad52, hits give low values",0.201 (active)
same,normalized growth,"locus YML124C, strain tub3, hits give low values",0.503 (active)
same,normalized growth,"locus YMR078C, strain ctf18, hits give low values",0.125 (active)
same,normalized growth,"locus YMR223W, strain ubp8, hits give low values",0.159 (active)
same,normalized growth,"locus YMR263W, strain SAP30, hits give low values",0.32 (active)
same,normalized growth,"locus YMR307W, strain GAS1, hits give low values",0.241 (active)
same,normalized growth,"locus YNL067W, strain RPL9B, hits give low values",0.56 (active)
same,normalized growth,"locus YNL153C, strain GIM3, hits give low values",0.365 (active)
same,normalized growth,"locus YNL233W, strain BNI4, hits give low values",0.141 (active)
same,normalized growth,"locus YNL250W, strain rad50, hits give low values",0.734 (active)
same,normalized growth,"locus YNL271C, strain bni1, hits give low values",0.526 (active)
same,normalized growth,"locus YNL298W, strain CLA4, hits give low values",0.384 (active)
same,normalized growth,"locus YNL307C, strain MCK1, hits give low values",0.0684 (active)
same,normalized growth,"locus YNR052C, strain pop2, hits give low values",0.426 (active)
same,normalized growth,"locus YOL006C, strain TOP1, hits give low values",0.149 (active)
same,normalized growth,"locus YOL012C, strain htz1",1.15
same,normalized growth,"locus YOL147C, strain pex11, hits give low values",0.104 (active)
same,normalized growth,"locus YOR061W, strain CKA2, hits give low values",0.0632 (active)
same,normalized growth,"locus YOR069W, strain VPS5, hits give low values",0.559 (active)
same,normalized growth,"locus YOR136W, strain idh2, hits give low values",0.136 (active)
same,normalized growth,"locus YOR144C, strain elg1, hits give low values",0.236 (active)
same,normalized growth,"locus YOR184W, strain ser1, hits give low values",0.129 (active)
same,normalized growth,"locus YOR316C, strain cot1, hits give low values",0.354 (active)
same,normalized growth,"locus YPL241C, strain CIN2, hits give low values",0.114 (active)
same,normalized growth,"locus YPR119W, strain clb2, hits give low values",0.148 (active)
same,normalized growth,"locus YPR141C, strain kar3, hits give low values",0.824 (active)
same,normalized growth,"locus YPR163C, strain tif3, hits give low values",0.205 (active)
same,normalized growth,"locus YPR167C, strain met16, hits give low values",0.203 (active)
same,normalized growth,"strain wtn01, hits give low values",0.337 (active)

# Source: PubChem BioAssay AID1159580 (chemical genetic matrix, 2015)
